From PubChem
Compounds with a hit are over-represented: about 5.4% of the library has one in this group of screens.
A3A deaminase: inhibitors of human APOBEC3A DNA deaminase | P31941 | recombinant A3A, FAM/TAMRA ssDNA deamination fluorescence | inhibition, % at 20 µM | 0.41% of 330,000 active | AID 493011;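 active means at least 40% inhibition at 20 µM here, with at most 30% in a related deaminase screen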;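 further: plate controls were A3A with DMSO for no effect and wells lacking A3A enzyme for full effect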
Target sequence (P31941 whole entry, looked up): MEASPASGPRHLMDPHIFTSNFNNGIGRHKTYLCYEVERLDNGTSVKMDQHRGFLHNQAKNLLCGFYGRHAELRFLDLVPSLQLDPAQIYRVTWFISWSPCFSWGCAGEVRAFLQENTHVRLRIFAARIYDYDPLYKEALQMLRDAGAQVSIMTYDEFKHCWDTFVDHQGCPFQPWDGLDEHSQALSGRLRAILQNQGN
A3G deaminase: inhibitors of human APOBEC3G DNA deaminase; Q9HC16; recombinant A3G, ssDNA deamination FAM/TAMRA fluorescence; inhibition, % at 20 µM; 0.28% of 330,000 active;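 active means inhibition of at least 40% at 20 µM, with no more than 30% in the related APOBEC3A deaminase screen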;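 further: plate controls were DMSO wells with A3G for no effect and wells lacking A3G enzyme for full effect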
aDG glyco up: increases alpha dystroglycan glycosylation; Pro5-aDG cells, alpha-DG glycosylation AlphaScreen (IIH6); 0% Pro5, 100% B10-LARGE cell signal; activation, % at 10 µM; 0.22% of 360,000 active; AID 624168;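 active means activation of at least 8% versus controls, or a plate z-score of at least 8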;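 further: Pro5 are CHO cells carrying HIG-tagged alpha-DG that lacks glycosylation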
PHOSPHO1 inh: PHOSPHO1 (human) inhibition; inhibition, % at 13.3 µM; Q8TCT1; recombinant PHOSPHO1, absorbance phosphatase assay; 1.1% of 290,000 active; in the data active means inhibition above about 60%
rCAG binder: binds r(CAG) RNA repeats | inhibition, % at 3 µM | r(CAG) RNA repeat, TO-PRO-1 dye displacement fluorescence | 1.3% of 370,000 active;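 active means inhibition above the plate cutoff, the mean of all test compounds on that plate plus 3 SD, cut at about 35% in these data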;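 further: 0% = DMSO alone and 100% = 100 µM mitoxantrone as full dye displacement; higher means more dye released from RNA so lower well fluorescence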
ALR H2O2 inh: human ALR oxidase inhibition via reduced H2O2. P55789. purified ALR, DTT oxidation, H2O2 HRP-luminol luminescence. inhibition, % (test concentration not listed). 3.8% of 290,000 active. AID 485317;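 active means mean replicate inhibition above about 79%, with every replicate also reaching it, limit read from the data; inconclusive means only one of the two criteria met; inactive means mean below limit and not every replicate reaching it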
Target sequence (P55789 whole entry, looked up): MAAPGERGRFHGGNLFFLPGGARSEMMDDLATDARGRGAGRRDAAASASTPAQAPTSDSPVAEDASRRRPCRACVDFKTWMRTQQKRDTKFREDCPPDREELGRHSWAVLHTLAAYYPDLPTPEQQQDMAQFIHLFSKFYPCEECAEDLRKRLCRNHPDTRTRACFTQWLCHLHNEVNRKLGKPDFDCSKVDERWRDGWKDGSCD
APOBEC3A confirm: APOBEC3A (human) deaminase inhibition, confirmed; shares compounds with A3A deaminase; recombinant A3A, ssDNA deaminase UDG fluorescence assay; inhibition, % at 20 µM; 63% of 1,400 active;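 active means inhibition reaching a set limit, 80% of the first screen's cutoff, at 20 µM in any replicate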;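 further: plate controls were DMSO wells with A3A for no effect and wells lacking A3A enzyme for full effect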
UDG ctr A3A: inhibits UDG, flagging false APOBEC3A inhibitors; shares compounds with A3A deaminase; UDG counterscreen, FAM/TAMRA uracil oligo fluorescence; inhibition, % at 20 µM; 1,000 tested, under 10 active; call rule not given here
APOBEC3G confirm: APOBEC3G (human) deaminase inhibition, confirmed. shares compounds with A3G deaminase. recombinant A3G ssDNA deaminase, UDG/FAM-TAMRA fluorescence. inhibition, % at 20 µM. 72% of 890 active. AID 493152;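 active means inhibition reaching a set limit in any replicate at 20 µM, the limit being 80% of the first screen's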
UDG ctr A3G: inhibits E. coli UDG, flagging false APOBEC3G inhibitors | shares compounds with A3G deaminase | UDG counterscreen, FAM/TAMRA oligo fluorescence | inhibition, % at 20 µM | 710 tested, under 10 active | AID 504715;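 active means compounds giving 40% or more inhibition at 20 µM in any one of the three replicates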;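 further: plate controls were DMSO wells with UDG and oligo for no effect and DMSO wells lacking both for full effect; inhibitors lower the FAM signal released by uracil excision and alkaline cleavage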
* = called active by the depositor; ? = inconclusive; nt = no result given; ! = not confirmed by another sample.

SMILES	A3A deaminase	A3G deaminase	aDG glyco up	PHOSPHO1 inh	rCAG binder	ALR H2O2 inh	APOBEC3A confirm	UDG ctr A3A	others
Cc1noc(C)c1C(=O)N1CCC2(CC1)OCCO2	-3	-5	0	7	-3	-3	nt	nt
CN(C)CC1CCCCC1OC(=O)Cc1ccc(Cl)c([N+](=O)[O-])c1 (stereo not drawn)	55*	15	0	2	5	nt	74*	1
COc1ccc(C(O)CNC(C)C)c(F)c1OC (stereo not drawn)	-1	-11	0	nt	1	-1	nt	nt
CC1CC2C(C(O)CC3(C)C(O)CCC23)C2(C)CCC(=O)C=C12 (stereo not drawn)	nt	nt	0	nt	-1	nt	nt	nt
CC1CCCC(C2(O)C(=O)Nc3ccccc32)C1=O (stereo not drawn)	68*	10	0	34	1	-25	74*	-2
COC(=O)[C@H]1C[C@@]2(C)c3ccccc3N[C@H]2N1	nt	nt	nt	nt	2	nt	nt	nt
CCOc1ccccc1N=C1SCCCN1C	47*	22	0	92*	-2	-3	73*	1
C[C@H](NC(=O)OCc1ccccc1)[P+](=O)O	nt	nt	nt	nt	3	nt	nt	nt
CC[C@@H]1C[C@H]2CC[C@H](O2)[C@H](C)C(=O)O[C@@H](C)C[C@@H]2CC[C@@H](O2)[C@@H](C)C(=O)O[C@H](C)C[C@H]2CC[C@H](O2)[C@H](C)C(=O)O[C@@H](C)C[C@@H]2CC[C@@H](O2)[C@@H](C)C(=O)O1	nt	nt	nt	nt	2	nt	nt	nt
CCOC(=O)c1c(/N=C/C2C(=O)NC(=S)NC2=O)sc2c1CCC2	nt	nt	0	-58	nt	-11	nt	nt
CCOc1c(P(=S)(N(C)C)N(C)C)c(C)nn1-c1ccccc1	42*	5	0	0	-3	4	4	nt
C[C@@H]1CN([C@H](C)CO)C(=O)CCCn2nncc2CO[C@@H]1CN(C)C(=O)Oc1cccc2ccccc12	nt	nt	0	nt	-1	nt	nt	nt
O=C1C2CC=CCC2C(=O)N1SC(Cl)(Cl)Cl (stereo not drawn)	nt	nt	nt	nt	5	nt	nt	nt
COc1cccc(C(=O)NCCN2CCC3(CC2)C(=O)NCN3c2ccccc2)c1	nt	nt	nt	nt	-1	nt	nt	nt
Cc1ccc2c(c1Cl)NC(C(=O)O)C1CC(Sc3ccccc3[N+](=O)[O-])C(Cl)C21 (stereo not drawn)	41*	25	0	-98	nt	?	29	nt
Cn1c(NN=O)nc2ccccc21	2	59*	0	15	1	-10	nt	nt	APOBEC3G confirm=28*;UDG ctr A3G=-1
CC(C)[N+]12CCC(CC1)C(C(O)(c1ccccc1)c1ccccc1)C2 (stereo not drawn)	nt	nt	0	16	-1	1	63*	nt
C[n+]1ccc(-c2ccncc2)cc1	74*	25	0	92*	-2	-2	77*	-3
C[N+]1(C)C2CCC1CC(OC(=O)c1ccccc1)C2 (stereo not drawn)	50*	17	0	13	-1	-3	67*	1
CN1C2CCC1CC(OC(=O)c1ccc(Cl)cc1)C2 (stereo not drawn)	-5	-7	0	9	1	0	nt	nt
C[N+]12CCC(CC1)C(C(O)(c1cccc(Cl)c1)c1cccc(Cl)c1)C2 (stereo not drawn)	86*	20	0	-49	0	-19	75*	3
COC(=O)C1=C(c2ccc(OC(F)(F)F)cc2)C[C@@H]2CC[C@H]1N2C(=O)N1CCc2cc(OC)c(OC)cc2C1	nt	nt	nt	nt	0	nt	nt	nt
COc1ccc(-n2c(C)cc(C(=O)C[N+]34CCN(CC3)CC4)c2C)cc1	59*	10	0	-15	-1	35	70*	2
